This is a sample that favours compounds with a hit; in the whole collection about 3.3% have one here.
TSHR agonist = activates the human thyroid stimulating hormone receptor; P16473; Potency, µM (highest dose often 57.1 µM), inactives show at the top dose activation, usual class: activators; HEK293-CNG-TSHR cells (CNG channel as cAMP sensor), membrane potential dye, cAMP; AID 926; 73,000 compounds, 0.48% hits; active = well fitted activation curve with a large enough effect in the main read-out, with a control signal flat, not every such curve was filed as active; inconclusive = small, poorly fitted or top-dose-only effect, or a change in a side signal; inactive = no such curve, though single readings can be large or run the other way; % of control where 0% means no effect;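 note: the control signal comes from parental cells without the receptor; potency is the fitted concentration of half-maximal effect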
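HEK 293 cells stably expressing TSHR and a modified CNG channel, with CNG-only parental cells as counterscreen, were preloaded 60 min at room temperature with membrane potential dye containing 100 uM RO 20-1724. Compound exposure was 30 min, and depolarization was read as fluorescence at 590 nm.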
BRCT PPI green = blocks human BRCA1 BRCT binding to phosphopeptide, green readout | BRCA1 BRCT-phosphopeptide binding, green fluorescence polarization | Potency, µM (doses to about 76.9 µM), without a hit: at the highest dose activity change, negative = inhibition, hits mostly inhibitors | 75,000 compounds, 0.05% hits;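 note: potency is the fitted concentration of half-maximal effect; plate controls were peptide without protein for full effect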
Target sequence (P38398 whole entry, looked up): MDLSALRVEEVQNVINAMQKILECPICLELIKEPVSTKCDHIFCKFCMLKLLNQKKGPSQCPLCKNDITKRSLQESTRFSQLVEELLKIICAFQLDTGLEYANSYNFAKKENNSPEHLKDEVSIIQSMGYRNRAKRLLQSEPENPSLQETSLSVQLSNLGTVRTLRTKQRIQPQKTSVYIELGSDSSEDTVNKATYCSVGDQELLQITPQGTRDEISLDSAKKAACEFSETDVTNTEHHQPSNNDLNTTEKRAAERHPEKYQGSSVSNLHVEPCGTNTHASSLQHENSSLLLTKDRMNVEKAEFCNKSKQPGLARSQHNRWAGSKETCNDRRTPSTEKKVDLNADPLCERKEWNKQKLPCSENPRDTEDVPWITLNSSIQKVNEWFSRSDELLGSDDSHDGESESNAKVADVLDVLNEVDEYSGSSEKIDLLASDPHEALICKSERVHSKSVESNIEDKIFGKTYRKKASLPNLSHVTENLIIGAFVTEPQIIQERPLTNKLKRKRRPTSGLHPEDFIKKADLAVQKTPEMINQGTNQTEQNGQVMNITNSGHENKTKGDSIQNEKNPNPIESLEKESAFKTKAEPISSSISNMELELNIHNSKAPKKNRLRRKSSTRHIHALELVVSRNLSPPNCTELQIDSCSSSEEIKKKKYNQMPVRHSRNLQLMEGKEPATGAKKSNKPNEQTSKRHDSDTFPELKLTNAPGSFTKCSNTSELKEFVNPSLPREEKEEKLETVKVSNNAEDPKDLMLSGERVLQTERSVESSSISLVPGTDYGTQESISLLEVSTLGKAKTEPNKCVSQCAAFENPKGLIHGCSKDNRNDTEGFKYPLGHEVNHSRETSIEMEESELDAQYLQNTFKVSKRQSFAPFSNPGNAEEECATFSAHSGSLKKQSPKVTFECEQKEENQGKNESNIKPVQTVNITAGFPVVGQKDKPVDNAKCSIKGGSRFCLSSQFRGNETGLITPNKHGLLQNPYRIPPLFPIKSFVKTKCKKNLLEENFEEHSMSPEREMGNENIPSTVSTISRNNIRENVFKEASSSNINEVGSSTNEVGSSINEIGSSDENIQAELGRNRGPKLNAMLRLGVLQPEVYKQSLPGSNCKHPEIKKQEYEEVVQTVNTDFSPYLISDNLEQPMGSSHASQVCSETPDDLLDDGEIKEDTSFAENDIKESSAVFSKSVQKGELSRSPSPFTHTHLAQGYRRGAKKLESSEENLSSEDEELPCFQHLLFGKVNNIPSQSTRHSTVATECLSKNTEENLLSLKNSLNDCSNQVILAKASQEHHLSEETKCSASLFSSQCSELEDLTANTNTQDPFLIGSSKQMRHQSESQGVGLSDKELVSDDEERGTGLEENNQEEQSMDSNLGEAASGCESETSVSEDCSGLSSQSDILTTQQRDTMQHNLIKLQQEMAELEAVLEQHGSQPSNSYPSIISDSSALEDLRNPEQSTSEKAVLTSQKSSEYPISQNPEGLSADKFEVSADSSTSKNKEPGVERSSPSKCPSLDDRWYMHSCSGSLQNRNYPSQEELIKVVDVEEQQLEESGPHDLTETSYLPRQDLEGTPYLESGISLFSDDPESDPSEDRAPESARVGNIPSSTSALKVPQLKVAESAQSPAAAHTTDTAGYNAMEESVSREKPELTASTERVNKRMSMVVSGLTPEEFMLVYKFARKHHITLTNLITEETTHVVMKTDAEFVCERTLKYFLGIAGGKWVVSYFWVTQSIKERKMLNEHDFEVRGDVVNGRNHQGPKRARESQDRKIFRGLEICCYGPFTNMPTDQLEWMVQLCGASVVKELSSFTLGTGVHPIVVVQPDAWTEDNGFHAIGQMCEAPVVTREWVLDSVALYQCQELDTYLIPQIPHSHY
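Compounds were incubated for 12 min at room temperature with a complex of 100 nM fluorescein-tagged pBACH1 decapeptide and 250 nM His-tagged BRCT protein. Buffer was phosphate pH 7.3 with EDTA, DTT and Tween 20. Disruption of binding lowers the polarization signal.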
BRCT inh red = BRCT-phosphoprotein interaction inhibition (red fluorophore). BRCT-phosphopeptide binding, red fluorescence polarization. Potency, µM (highest dose often 76.9 µM), inactives show at the top dose activity change, negative = inhibition, most hits filed as inhibitors. 75,000 compounds, 0.03% hits. AID 892; note: % is set by controls: 0 for no effect and ±100 for the full control effect
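Fluorescence polarization: 100 nM His-tagged BRCA1 BRCT with 100 nM TAMRA-labelled phospho-BACH1 decapeptide, phosphate buffer pH 7.3 with 150 mM NaCl, DTT, 0.01% Tween 20; 12 min RT. Binding inhibition seen as FP decrease.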
HEK293 cAMP cs = counter-screen for TSHR agonists: cAMP increase in parental HEK293 | parental HEK293 CNG cAMP sensor, membrane potential fluorescence | Potency, µM (doses to about 57.1 µM), without a hit: at the top dose activation, actives largely listed as activators | 73,000 compounds, 2.5% hits | AID 938; note: potency is the fitted concentration of half-maximal effect; % of control where 0% means no effect; nearly all actives have a fitted effect of over 55% in size
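Parental HEK 293 cells stably expressing a cAMP-gated CNG channel were loaded with membrane potential dye containing 100 uM RO 20-1724 for 60 min. Compound added for 30 min; depolarization read as fluorescence intensity at 590 nm.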
Hsp90 Hop PPI = changes Hsp90-Hop TPR2A binding signal, up or down | AlphaScreen TPR2A-His6 binding biotin-Hsp90 C-terminal peptide | Potency, µM (highest dose often 57 µM), for inactives: at the top dose activity change, negative = inhibition | 71,000 compounds, 0.44% hits | AID 595; active = well fitted curve in either direction with a large enough effect; inconclusive = small, poorly fitted or top-dose-only effect, or another doubt; note: potency is the fitted concentration of half-maximal effect; % is set by controls: 0 for no effect and ±100 for the full control effect
YjeE inh = YjeE (TsaE) inhibition, E. coli | 71,000 compounds, 0.05% hits | Potency, µM | AID 605 | P0AF67 | purified YjeE enzyme, qHTS inhibition assay
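Fluorescence polarization of a BODIPY Texas Red–ADP probe (2 uM) bound to purified YjeE (10 uM) was read after 15 min room-temperature incubation with compounds. Loss of polarization marks inhibitors; ADP serves as titrated control.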
* marks the source's active call; other numbers are inactive results; [ ] = remark or other dose. Unless noted, calls come from the whole dose curve; as a rule, active = well fitted curve in the direction sought with a large enough effect; inconclusive = small, poorly fitted or top-dose-only effect, or another doubt; inactive = no such curve, though single readings can be large; an effect the other way counts as inactive or inconclusive.

O=C(CCC1N=C2c3ccccc3N=C(SCc3ccc(Cl)cc3)N2C1=O)NCc1ccco1 (configuration not stated) was read as TSHR agonist inconclusive, BRCT PPI green 2.3%, BRCT inh red 2.2%, HEK293 cAMP cs 20µM*, Hsp90 Hop PPI -12.1% and YjeE inh inactive.
CC(C)(C)NC(=O)c1ccccc1-c1nc(-c2ccccc2Cl)no1 was read as TSHR agonist inconclusive, BRCT PPI green -0.2%, BRCT inh red 1.4%, HEK293 cAMP cs 15.8µM*, Hsp90 Hop PPI inconclusive and YjeE inh inactive.
Screening COC(=O)c1cccc(Nc2nc3ccccc3nc2C)c1 returned TSHR agonist inconclusive, BRCT PPI green -0.9%, BRCT inh red -0.6%, HEK293 cAMP cs 31.6µM*, Hsp90 Hop PPI 20.2% and YjeE inh inactive.
For O=C(O)c1ccc(-c2ccccc2Cl)o1 the results were TSHR agonist 9.7%, BRCT PPI green -0.3%, BRCT inh red 0.6%, HEK293 cAMP cs 10.2%, Hsp90 Hop PPI -0.9% and YjeE inh inactive.
C=C[C@]1(C)CC(=O)[C@@]2(O)[C@@]3(C)C(O)CCC(C)(C)C3C(O)C(OC(C)=O)[C@@]2(C)O1 (some centres not stated) was read as BRCT PPI green -1.5%[3.08 µM] and BRCT inh red 1.2%.
Screening CCCCC(CC)CNC(=O)c1ccc2c(c1)OCO2 (configuration not stated) returned TSHR agonist inconclusive, BRCT PPI green -0.2%, BRCT inh red -2.4%, HEK293 cAMP cs 3.98µM*, Hsp90 Hop PPI -1.7%[11 µM] and YjeE inh inactive.
Screening COc1ccccc1N(CCC#N)C(=O)CSc1ccc2c(c1)OCCO2 returned TSHR agonist 25.1µM*, BRCT PPI green -2.2%, BRCT inh red 1.1%, HEK293 cAMP cs 5.5%, Hsp90 Hop PPI -3.3% and YjeE inh inactive.
`Cc1ccc(-c2noc(CCC(=O)NC3CCCc4ccccc43)n2)cc1` (configuration not stated) gave TSHR agonist inconclusive, BRCT PPI green 0.2%, BRCT inh red 0.1%, HEK293 cAMP cs 31.6µM*, Hsp90 Hop PPI 3.3% and YjeE inh inactive.
c1ccc(-c2c3ccccc3nc3[nH]c4ccccc4c23)cc1 was read as TSHR agonist inconclusive, BRCT PPI green 0.4%, BRCT inh red -4.3%, HEK293 cAMP cs 10µM*, Hsp90 Hop PPI 28.6% and YjeE inh inactive.
Screening CC1Oc2ccccc2N(CC(=O)c2cccc(Cl)c2)C1=O (configuration not stated) returned TSHR agonist inconclusive, BRCT PPI green -0.8%, BRCT inh red -0.3%, HEK293 cAMP cs inconclusive, Hsp90 Hop PPI 22.8% and YjeE inh inactive.
For Cc1nc(SCC(=O)Nc2ccc3c(c2)OCCO3)c2oc3ccccc3c2n1 the results were TSHR agonist 3.98µM*, BRCT PPI green -2.1%, BRCT inh red -0.6%, HEK293 cAMP cs 19.9%, Hsp90 Hop PPI 0.7% and YjeE inh inactive.
NC(N)=N/N=C(/c1ccccc1)c1ccc(O)cc1O was read as TSHR agonist 4.4%[11.4 µM], BRCT PPI green -0.2%[15.4 µM], BRCT inh red 0.9%[15.4 µM], HEK293 cAMP cs 13.0%[11.4 µM], Hsp90 Hop PPI -2.4%[11 µM] and YjeE inh inactive.
For O=C(O)[C@H]1CN[C@H](C(=O)O)C1 the results were TSHR agonist 13.7%, BRCT PPI green -1.2%, BRCT inh red 1.1%, HEK293 cAMP cs 11.0%, Hsp90 Hop PPI -6.4% and YjeE inh inactive.
`Cc1cc(C)n(-c2ccn(Cc3ccc(Cl)cc3Cl)c(=O)n2)n1` gave TSHR agonist inconclusive, BRCT PPI green 1.9%, BRCT inh red -1.3%, HEK293 cAMP cs 15.8µM*, Hsp90 Hop PPI -1.4% and YjeE inh inactive.
CCn1c(CNc2ccc(Cl)cc2)nnc1SCC(=O)NCc1ccccc1 was read as TSHR agonist -4.0%[11.4 µM], BRCT PPI green -2.0%, BRCT inh red 0.1%, HEK293 cAMP cs 0.0%, Hsp90 Hop PPI -2.6% and YjeE inh inactive.
Screening CCN(CC)c1ccc2c(Cl)c(Br)c(=O)oc2c1 returned TSHR agonist inconclusive, BRCT PPI green 7.2%, BRCT inh red 6.6%, HEK293 cAMP cs inconclusive, Hsp90 Hop PPI 25.1µM* and YjeE inh inconclusive.
`FC(F)(F)c1cc(CO[C@H]2CCCN[C@H]2c2ccccc2)cc(C(F)(F)F)c1` gave TSHR agonist inconclusive, BRCT PPI green 1.8%, BRCT inh red 0.5%, HEK293 cAMP cs 20µM*, Hsp90 Hop PPI -7.6% and YjeE inh inactive.
CCOCCCNC(=O)c1ccc2c(c1)OCO2 was read as TSHR agonist 0.5%, BRCT PPI green -1.6%, BRCT inh red 1.2%, HEK293 cAMP cs 9.9%, Hsp90 Hop PPI 1.0% and YjeE inh inactive.
For C1CCN(c2nc3nonc3nc2N2CCCCC2)CC1 the results were TSHR agonist inconclusive, BRCT PPI green -1.0%, BRCT inh red -0.8%, HEK293 cAMP cs inconclusive, Hsp90 Hop PPI -3.0% and YjeE inh inactive.
CC[C@@H]1[C@H]2CCCCN3[C@@H]2[C@@H](C[C@H]3[C@@H]2C[C@H](C)C(=O)O2)[C@@H]2[C@H]1OC(=O)[C@H]2C was read as TSHR agonist 2.9%, HEK293 cAMP cs 8.6%, Hsp90 Hop PPI -0.9% and YjeE inh inactive.
C[C@H]1CC(C)(C)C[C@@](OCCN2CCCCC2)(c2ccccc2)C1 was read as TSHR agonist inconclusive, BRCT PPI green -1.5%[15.4 µM], BRCT inh red -1.1%[15.4 µM], HEK293 cAMP cs 5.01µM*, Hsp90 Hop PPI inconclusive and YjeE inh inactive.
OC[C@@H]1O[C@@H](n2cnc3c(NCc4ccco4)ncnc32)[C@H](O)[C@H]1O was read as TSHR agonist 19.4%, HEK293 cAMP cs -0.5%, Hsp90 Hop PPI -4.9% and YjeE inh inactive.
CC1(C)OC2CC3C4CC(F)C5=CC(=O)C=C[C@@]5(C)[C@@]4(F)C(O)C[C@@]3(C)[C@]2(C(=O)CO)O1 (some centres not stated) was read as BRCT PPI green -0.9%[3.08 µM] and BRCT inh red -0.8%.
Screening NC(CSS(=O)(=O)O)=N[C@@H]1C[C@H]2CC[C@@H]1C2 returned TSHR agonist 3.6%[11.4 µM], BRCT PPI green -1.9%[15.4 µM], BRCT inh red 0.2%[15.4 µM], HEK293 cAMP cs -3.4%[11.4 µM], Hsp90 Hop PPI -6.5%[11 µM] and YjeE inh inactive.
`COc1ccc(-c2nc3cnc(Oc4cccc(Cl)c4)nc3n(CCC#N)c2=O)cc1` gave BRCT PPI green -1.5%, BRCT inh red 2.5%, HEK293 cAMP cs 6.8%, Hsp90 Hop PPI -1.7% and YjeE inh inactive.
`COC(=O)c1cc(NC(=O)C2COc3ccccc3O2)cc(C(=O)OC)c1` (configuration not stated) gave TSHR agonist inconclusive, BRCT PPI green -0.5%, BRCT inh red -4.8%, HEK293 cAMP cs inconclusive, Hsp90 Hop PPI 4.7% and YjeE inh inactive.
